Among the data in PubChem BioAssay (EPA / NIEHS) are outcome and AC50 values, retold here.

Active and inactive are the calls of the source. How the source made its calls: active means hit-call score of the fitted dose curve at least 0.9, where 1 is the maximum; inactive means score below 0.9.

The nature of experiment [1]: BSK_3C_SRB: Viability Assessment in the BioMAP Diversity Plus: 3C Assay (AID 2283023).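 Further: fitted both ways against DMSO so a hit may be signal rise or drop.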 The note with it: primary human endothelial cells (HUVEC). The essentials: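 Cytotoxicity readout in parallel HUVEC 3C cultures: after 24 h compound exposure, cells fixed with 10% TCA, stained with 0.1% SRB and read at 560 nm. Gain or loss relative to DMSO fitted.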
A short description of experiment [2]: BSK_3C_Vis: BioMAP Diversity Plus: 3C Assay for Morphology Visualization (AID 2283025).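 Further: fitted both ways so gain or loss versus DMSO counts.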 As to conditions: primary human endothelial cells (HUVEC). The procedure, abridged: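 Human umbilical vein endothelial cells in the 3C system were imaged by light microscopy 24 h after chemical dosing to record cell morphology. Activity was fitted bidirectionally against DMSO as negative control and baseline; the endpoint serves as a background control.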

Read-out in experiment [3]: Pselectin, SELP (gene 6403)
The experiment can be described thus: BSK_4H_Pselectin: BioMAP Diversity Plus: 4H Assay for Pselectin Biomarker Activity (AID 2283026). As to conditions: primary human endothelial cells (HUVEC); actives raise or lower the signal. The procedure, abridged: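 Primary human umbilical vein endothelial cells were exposed to test chemical for 24 h, then cell-surface P-selectin was quantified by ELISA. Activity was fitted bidirectionally against DMSO as negative control and baseline.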

Experiment [4] is described as follows: BSK_4H_SRB: Viability Assessment in the BioMAP Diversity Plus: 4H Assay (AID 2283027).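 Further: cells exposed to compound for 24 h before staining.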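 On AC50: curves fitted both ways versus DMSO so AC50 may be loss or gain.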 The note with it: primary human endothelial cells (HUVEC). The procedure, abridged: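 Absorbance at 560 nm of SRB-stained total protein served as the viability read-out in confluent primary human umbilical vein endothelium 24 h after chemical treatment. Curves were fitted bidirectionally against DMSO as negative control.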

Experiment [5] can be described thus: BSK_BE3C_SRB: Viability Assessment in the BioMAP Diversity Plus: BE3C Assay (AID 2283028).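 On AC50: fitted both ways so AC50 may mark signal gain or loss versus DMSO.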 The note with it: primary human bronchial epithelial cells. The essentials:
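Cytotoxicity read-out: SRB (0.1%) staining of TCA-fixed (10%) human lung bronchial epithelial cells, absorbance 560 nm, 24 h post-dosing. Curves fitted both directions relative to DMSO.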

Read-out in experiment [6]: Thrombomodulin, THBD (gene 7056)
Put plainly: BSK_3C_Thrombomodulin: BioMAP Diversity Plus: 3C Assay for Thrombomodulin Biomarker Activity (AID 2283029). The note with it: primary human endothelial cells (HUVEC); actives raise or lower the signal. The essentials: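 Primary human umbilical vein endothelial cells (3C system) were exposed to chemical for 24 h, then thrombomodulin levels were measured by ELISA. Activity was fitted bidirectionally against the DMSO negative control as baseline.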

Read-out in experiment [7]: Urokinase-type plasminogen activator receptor (uPAR), PLAUR (gene 5329)
The experiment can be described thus: BSK_4H_uPAR: BioMAP Diversity Plus: 4H Assay for Urokinase-type plasminogen activator receptor (uPAR) Biomarker Activity (AID 2283030). The note with it: primary human endothelial cells (HUVEC); actives raise or lower the signal. The procedure, abridged:
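uPAR level read by ELISA on HUVEC cultures (BioMAP 4H) 24 h post-dosing, analyzed for gain or loss relative to DMSO. Parallel SRB staining assessed overt cytotoxicity.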

Read-out in experiment [8]: Vascular endothelial growth factor receptor 2 (Homo sapiens) (UniProt P35968)
Put plainly: BSK_4H_VEGFRII: BioMAP Diversity Plus: 4H Assay for Vascular endothelial growth factor receptor 2 (VEGFR2) Biomarker Activity (AID 2283031). As to conditions: primary human endothelial cells (HUVEC); actives raise or lower the signal. The essentials: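 Measured by ELISA after 24 h of compound treatment: VEGFR2 on primary human umbilical vein endothelial cells, fitted in both directions relative to DMSO. Parallel cultures received SRB staining (560 nm) for overt cytotoxicity.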

Read-out in experiment [9]: Matrix Metallopeptidase 1 (MMP1), MMP1 (gene 4312)
Put plainly: BSK_BE3C_MMP1: BioMAP Diversity Plus: BE3C Assay for Matrix Metallopeptidase 1 (MMP1) Biomarker Activity (AID 2283024). The note with it: primary human bronchial epithelial cells; actives raise or lower the signal. The procedure, abridged:
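Primary human bronchial epithelial cells were dosed with test chemicals, and MMP1 levels were measured by ELISA 24 h later. Data were fitted bidirectionally against DMSO as the negative control and activity baseline.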

For `CN(C)[C@@H]1C(=O)C(C(N)=O)=C(O)[C@@]2(O)C(=O)C3=C(O)c4c(O)cccc4[C@@](C)(O)[C@H]3C[C@@H]12`, the result in experiment [1], in experiment [2], in [3], in [4], in experiment [5] and in experiment [6] was inactive. For the same compound, the result in experiment [7] and in [8] was inactive.

With `c1ccc(C2CO2)cc1` (stereo not given), the outcome in [1], in experiment [9], in [2], in experiment [3], in experiment [4] and in [5] was inactive. The outcome in [6], in experiment [7] and in experiment [8] was inactive.

For `O=P(OCCCl)(OCCCl)OCCCl`, the outcome in experiment [1], in [9], in experiment [2], in experiment [3], in experiment [4] and in [5] was inactive. Moreover, the result in experiment [6], in [7] and in [8] was inactive.

In general, AC50 refers to the midpoint of the concentration-response curve, whichever way the signal moves. As for `CCCCCCCCn1sccc1=O`, the half-maximal activity concentration (AC50) in [1] is 20.8 µM (active); in experiment [2] it was 12.9 µM (active); in experiment [3], 8.69 µM (active); in experiment [4], 21 µM (active); in experiment [5], 12.8 µM (active); in experiment [6], 5.76 µM (active). In addition, the AC50 in [7] is 10.5 µM (active). The result in [8] was inactive.

`Cc1ccc(N)c(N)c1`: the outcome in experiment [1], in experiment [2], in [3], in experiment [5], in experiment [6] and in experiment [7] was inactive. In addition, the result in experiment [8] was inactive. The half-maximal activity concentration (AC50) in experiment [4] was 4.08 µM (active).

`ClCCOCCCl`: the outcome in experiment [1], in experiment [2], in experiment [3], in experiment [4], in experiment [5] and in [6] was inactive. Moreover, the result in experiment [7] and in [8] was inactive.

For the compound `CCCCOC(=O)c1ccccc1C(=O)OCc1ccccc1`, the outcome in [1], in experiment [2], in experiment [3], in [4], in experiment [5] and in [6] was inactive. The result in experiment [7] and in experiment [8] was inactive.

As to `CC(C)COC(=O)c1ccccc1C(=O)OCC(C)C`, the AC50 in experiment [1] is 31.5 µM (active). Moreover, the outcome in [2], in [3], in experiment [4], in experiment [5], in experiment [6] and in experiment [7] was inactive. Besides, the result in [8] was inactive.

Take `C=CCc1ccc2c(c1)OCO2`: the outcome in experiment [1], in experiment [2], in [3], in experiment [4], in experiment [5] and in [6] was inactive. Further, the result in experiment [7] and in experiment [8] was inactive.

Take `Nc1ccc(Oc2ccc(N)cc2)cc1`: the result in [1], in experiment [2], in [3], in [4], in [5] and in [6] was inactive. In addition, the outcome in experiment [7] and in experiment [8] was inactive.

With `CCC(C)c1ccc(O)cc1` (stereo not given), the result in experiment [1], in experiment [9], in experiment [2], in experiment [3], in [4] and in [5] was inactive. The result in experiment [6], in experiment [7] and in [8] was inactive.

For the compound `Cn1cc(-c2ccccc2)c(=O)c(-c2cccc(C(F)(F)F)c2)c1`, the outcome in [1], in experiment [2], in [3], in experiment [4], in [5] and in [6] was inactive. The result in experiment [7] and in [8] was inactive.

For the compound `COC(=O)Nc1nc2ccccc2[nH]1`, the concentration at half-maximal activity (AC50) in experiment [1] is 8.51 µM (active); in experiment [2], 9.8 µM (active); in experiment [4] it was 14.5 µM (active); in experiment [7], 8.56 µM (active). The outcome in [3], in experiment [5], in experiment [6] and in experiment [8] was inactive.

Regarding `COP(=S)(OC)SCN1C(=O)c2ccccc2C1=O`, the outcome in experiment [1], in experiment [2], in [3], in [4], in experiment [5] and in [6] was inactive. The result in experiment [7] and in [8] was inactive.

Regarding `Nc1cc(Cl)cc(C(=O)O)c1Cl`, the outcome in experiment [1], in experiment [2], in experiment [3], in [4], in experiment [5] and in [6] was inactive. The outcome in experiment [7] and in [8] was inactive.

In the case of `CCCCCOC(=O)c1ccccc1C(=O)OCCCCC`, the AC50 in experiment [1] is 32.2 µM (active); in experiment [2] it was 39 µM (active); in [3], 20 µM (active). Also, the outcome in experiment [4], in [5], in experiment [6], in [7] and in experiment [8] was inactive.

Regarding `CCC12COCN1COC2`, the outcome in experiment [1], in experiment [9], in experiment [2], in [3], in experiment [4] and in experiment [5] was inactive. The outcome in experiment [6], in experiment [7] and in [8] was inactive.

Turning to `CN(C)C(=O)Nc1ccc(Cl)cc1`, the outcome in experiment [1], in experiment [2], in experiment [3], in [4], in [5] and in experiment [6] was inactive. In addition, the result in [7] and in experiment [8] was inactive.

Take `CC(C)(O)c1cnn2c(-c3ccc(F)c(-c4c(F)cccc4C#N)c3)cnc2n1`: the AC50 in experiment [1] was 30.4 µM (active); in experiment [2], 37.5 µM (active); in [3], 36.2 µM (active); in experiment [4], 28.9 µM (active); in experiment [5], 29.6 µM (active); in experiment [6], 22.7 µM (active). For the same compound, the result in [7] and in experiment [8] was inactive.

For `CCCCCCCCCCCCCN1CC(C)OC(C)C1` (stereo not given), the result in experiment [1], in experiment [9], in experiment [2], in experiment [3], in [4] and in [5] was inactive. In addition, the outcome in [6], in experiment [7] and in experiment [8] was inactive.

As for `O=C(Oc1ccc(Br)cc1)N1CCN2CCC1CC2`, the result in [1], in experiment [2], in experiment [3], in [4], in experiment [5] and in experiment [6] was inactive. In addition, the outcome in experiment [7] and in experiment [8] was inactive.

`CCCCCCCCOC(=O)c1ccc(C(=O)OCCCCCCCC)c(C(=O)OCCCCCCCC)c1`: the outcome in experiment [1], in [2], in experiment [3], in experiment [4], in [5] and in experiment [6] was inactive. In addition, the result in experiment [7] and in [8] was inactive.

Take `O=C(Nc1ccccc1)c1ccccc1I`: the result in experiment [1], in [9], in experiment [2], in [3], in experiment [4] and in experiment [5] was inactive. Moreover, the outcome in experiment [6], in experiment [7] and in experiment [8] was inactive.
